LmPK inh: qHTS Assay for Inhibitors of Leishmania Mexicana Pyruvate Kinase (LmPK). Q27686. purified LmPK, Kinase-Glo ATP luminescence, 1 h. Potency, µM (highest dose often 57.5 µM), inactives show top-dose activity change, negative = inhibition, most hits filed as inhibitors. 0.37% of 290,000 active. AID 1721, 2009; also: potency is read from the fitted curve at half-maximal effect; % is scaled to controls: 0 for no effect and ±100 for the full control effect
Target sequence (Q27686 whole entry, looked up): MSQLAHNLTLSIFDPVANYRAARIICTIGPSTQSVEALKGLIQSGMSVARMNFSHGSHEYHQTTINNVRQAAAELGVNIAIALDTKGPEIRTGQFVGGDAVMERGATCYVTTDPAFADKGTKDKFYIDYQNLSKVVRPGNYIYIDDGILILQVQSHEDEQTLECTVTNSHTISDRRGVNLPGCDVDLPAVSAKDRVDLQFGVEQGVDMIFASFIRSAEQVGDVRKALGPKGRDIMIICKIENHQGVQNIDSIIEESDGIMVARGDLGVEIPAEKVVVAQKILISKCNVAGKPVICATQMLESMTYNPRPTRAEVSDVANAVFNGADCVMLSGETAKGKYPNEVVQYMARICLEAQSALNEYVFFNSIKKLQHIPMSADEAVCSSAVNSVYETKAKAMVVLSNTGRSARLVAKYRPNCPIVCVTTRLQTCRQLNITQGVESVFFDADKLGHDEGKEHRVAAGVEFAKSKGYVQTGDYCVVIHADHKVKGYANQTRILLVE
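Purified LmPK (0.1 nM) with 0.5 mM PEP and 0.1 mM ADP in imidazole buffer pH 7.2 with MgCl2/KCl, 1 h at room temperature. ATP formed was read by luciferase luminescence and normalized to no-enzyme and uninhibited controls.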
Pf growth 48h: Primary qHTS for delayed death inhibitors of the malarial parasite plastid, 48 hour incubation. 5.9% of 310,000 active. P. falciparum luciferase growth in erythrocytes, 48 h. Potency, µM (highest dose often 28.7 µM), for the others: top-dose activity change, negative = inhibition, hits mostly inhibitors. AID 504832, 2011; also: potency is read from the fitted curve at half-maximal effect; % is scaled to controls: 0 for no effect and ±100 for the full control effect
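Here the parasites carry a stable luciferase gene and grow inside erythrocytes in Albumax-based RPMI medium with compound for one erythrocytic cycle. Activity is scored as loss of luminescent signal.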
CHX counter: Cycloheximide Counterscreen for Small Molecule Inhibitors of Shiga Toxin. max response, %. 12% of 300,000 active. cell reporter, cycloheximide protein synthesis inhibition counterscreen. AID 2314, 2010; in the data active = max response mostly above about 13%, no sharp cut-off; inactive = mostly below about 14%; also: read at 38.3 µM for the half of the compounds with a filed dose; 0% is about no effect
Pf growth 96h: Primary qHTS for delayed death inhibitors of the malarial parasite plastid, 96 hour incubation | P. falciparum luciferase reporter growth, 96 h | AID 504834, 2011 | 6.9% of 320,000 active | Potency, µM (series often up to 28.7 µM), inactives show at the highest dose activity change, negative = inhibition, actives largely listed as inhibitors; also: potency is read from the fitted curve at half-maximal effect; % is scaled to controls: 0 for no effect and ±100 for the full control effect
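Readout is luminescence from an integrated firefly luciferase in P. falciparum. Red cells, 2% hematocrit and 0.05% parasitemia final, were cultured with compound through two parasite generations (96 hours) at 37 C, 5% CO2.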
Shiga inhibitor: A qHTS for Small Molecule Inhibitors of Shiga Toxin. Vero cells, Shiga toxin protein synthesis inhibition reporter. inhibition, % at 38.7 µM. 9.2% of 290,000 active. AID 2315, 2010; in the data active = inhibition mostly above about 28%, no sharp cut-off; inactive = mostly below about 43%; also: 0% is about no effect
Active calls of the source: *; i = inactive; ? = inconclusive; · = no result given; + = active, no number; [ ] = another dose, or the depositor's remark. Rows were chosen to be rich in hits. Some 22% of all compounds tested hit in one or more screens of this group. Unless noted, calls follow the shape of the dose curve; as a rule, active = well fitted inhibition curve with a large enough effect; inconclusive = small, poorly fitted or top-dose-only effect, or another doubt; inactive = no such curve, though single readings can be large or run the other way.

SMILES	LmPK inh	Pf growth 48h	CHX counter	Pf growth 96h	Shiga inhibitor
Cn1c(/C=C/c2ccc(Cl)cc2)nc2ccccc2c1=O	1%	79%	24*	?	46*
Cn1c(=O)[nH]c(=O)c2c1nc(N1CCOCC1)n2CCCSc1ncccn1	0%	20%	11*	-22%	-4
O=C(CN(C(=O)c1cccc([N+](=O)[O-])c1)C1CCCCC1)Nc1ccc(Cl)c([N+](=O)[O-])c1	2%	1.9µM*	-5	?	-4
Cc1ccc(NC(=O)c2ccc(Cl)c(S(=O)(=O)NCC3CCCO3)c2)c(O)c1 (stereo not given)	-7%	?	2	6.6µM*	1
CC1=C(C(=O)OCc2ccccc2)C(c2ccccc2-c2ccccc2)NC(=O)N1CCCCCC(=O)O (stereo not given)	0%	?	-4	12µM*	-21
C(=C\c1ccccc1)/C=N/Nc1nncc(-c2ccccc2)n1	0%	21%	9	29%	-5
Clc1ccc(-c2cn3c(n2)-c2ccccc2C3)cc1Cl	25µM*	117%	40*	0%	64*
O=C(CC1COc2ccccc2O1)NCc1ccccc1 (stereo not given)	2%	-11%	-2	·	11
COc1ccc(NC(=O)c2ccc3nc[nH]c3c2)c(OC)c1	4%	19%	10	42%	11
C/C(=N\NC(=O)c1nn(C)c(C)c1Br)c1ccc(NC(=O)c2ccc(C)s2)cc1	2%	52%	45*	32%	64*
O=C(COC(=O)c1ccc(Cl)c(S(=O)(=O)N2CCCCCC2)c1)Nc1ccccc1	-1%	11%	35*	0%	56*
CN=c1scc(-c2ccc([N+](=O)[O-])cc2)n1/N=C/c1ccco1	1%	338%	27*	i	91*
COCCOc1cc(N(CC(=O)N(C)C)S(=O)(=O)c2ccccc2)c(Cl)cc1Cl	-3%	4%	14	12µM*	19
Cc1[nH]c2ccccc2c1C(=O)C(=O)NC1CC(=O)N(c2ccc(F)cc2)C1 (stereo not given)	·	-35%	·	4%	·
CCc1ccccc1NC(=O)c1ccccc1Sc1ccc([N+](=O)[O-])cc1Cl	-1%	12µM*	-3	-17%	-9
COc1ccc(OC)c(Nc2nc(-c3sc(N)nc3C)cs2)c1	-2%	15µM*	-3	·	-8
CCN(CC)CCn1c(=N)n(CC(O)c2ccc(OC)c(OC)c2)c2ccccc21 (stereo not given)	5%	9.3µM*	-1	4%	-14
CCOc1ccc(NC(=O)CN(C)C(=O)c2sc3ccccc3c2Cl)cc1OCC	·	-6%	·	0%	·
CC(=O)N1c2ccccc2C(C)(c2ccccc2)CC1(C)C (stereo not given)	7%	9.3µM*	-4	·	5
CCOC(=O)N/N=C/C=C/c1ccccc1	-2%	73%	61*	?	60*
CCCCn1c(O)c(C(=O)/C=C/c2ccc3c(c2)OCO3)c(=O)[nH]c1=O	2%	?	0	-20%	-24
O=C(Nc1ccc(N2CCN(C(=O)c3ccccc3)CC2)c(Cl)c1)c1ccc(Br)o1	-5%	10µM*	-2	60%	14
COc1ccc(C(=O)c2c3ccccc3[n+]([O-])n2CCCN)cc1	·	?	·	-100%	·
COc1ccc(/C=C(/NC(=O)c2ccc([N+](=O)[O-])cc2)C(=O)NCCCN(C)C)cc1	1%	-34%[5.75 µM]	-3	6%	28
COc1cc(/C=N/N=C/c2cc(OC)c(O)c(OC)c2)cc(OC)c1O	0%	10µM*	10	4.1µM*	-2
SMILES	LmPK inh	Pf growth 48h	CHX counter	Pf growth 96h	Shiga inhibitor
CN(Cc1ccc(Br)cc1)C(=O)CCN1C(=O)c2cccc([N+](=O)[O-])c2C1=O	-4%	22%	7	33%	12
c1ccc(-c2nc3ccccc3o2)nc1	-23%	98%	42*	·	51*
O=C(CSc1n[nH]c(-c2ccco2)n1)Nc1ccccc1Cl	-3%	5%	-1	-11%	2
CC(C)c1c(C(=O)N/N=C/c2ccc(OCc3ccccc3)cc2)nnn1-c1nonc1N	5%	?	-2	?	21
CN(C)c1cccc(C(=O)Nc2ccc(N3CCOCC3)cc2)c1	-30%	35%	23*	·	77
CCOc1cc(C(=O)Nc2cccc3ncccc23)cc(OCC)c1OCC	-6%	·	2	15µM*	-3
Nc1nc(SCc2ccccc2)n[nH]1	1%	6%	11*	43%	19
CCOc1ccc(CCNC(=O)Cc2ccc(NC3=NC4CS(=O)(=O)CC4S3)cc2)cc1OCC (stereo not given)	4%	0%	-3	33%	-4
CC(OC(=O)CC1CCCCC1)C(=O)Nc1ccc(F)cc1 (stereo not given)	·	-5%	·	-4%	·
CCOc1ccccc1N(CC)C(=O)c1ccc2c(=O)n3c(nc2c1)CCCCC3	2%	?	-4	12µM*	-6
Cc1cc(Cl)ccc1NC(=S)NCCc1ccc(Cl)cc1	-1%	?	9.5*	?	52
Cc1cc(C(=O)COc2ccc(F)cc2Br)c(C)n1C1CC1	·	?	·	10µM*	·
Cn1c(N2CCCC2)nc2c1c(=O)n(Cc1cccc(F)c1)c(=O)n2C	6%	?	-1	10µM*	-5
COc1ccc(N(C(C)=O)S(=O)(=O)c2cc(OC)ccc2OC)cc1	-2%	-22%	-3	8.3µM*	-6
O=C(N/N=C/c1ccsc1)c1cc(-c2ccncc2)nc2ccccc12	6%	?	-2	?	-16
Cc1c(CCC(=O)N[C@@H](CC(C)C)C(=O)O)c(=O)oc2cc3oc4c(c3cc12)CCCC4	3%	-2%	7	21%	32
COc1ccc(CCNC(=O)Cc2cc(OCc3ccccc3)c(OC)cc2[N+](=O)[O-])cc1OC	0%	?	2	?	-38
Cc1ccc(C(=O)CCc2ccc(N)cc2)cc1	2%	61%	31*	56%	96*
CC(C)CCN(C(=S)NC(=O)C1CCCCC1)c1c(N)n(Cc2ccccc2)c(=O)[nH]c1=O	4%	1%	4	?	12
CCN(CC(=O)Nc1ccc2c(c1)OCCO2)C(=O)COc1ccc(C)cc1	-1%	35%	-2	46%	-6
O=C(Cn1nnc2ccccc21)NNC(=O)c1ccccc1	-15%	60%	-1	66%	4
CCOc1ccc(C(=O)NCc2ccccc2OC)cc1	-1%	0%	11	6%	+
COc1ccc(C2=NN(C(=O)CCC(=O)O)C(c3ccc([N+](=O)[O-])cc3)C2)cc1 (stereo not given)	-4%	-18%	-2	-21%	-3
CCCCN(C(=O)c1cccc2c(=O)c(C)c(-c3ccccc3)oc12)c1ccccc1	0%	?	0	4.1µM*	-10
Cn1c(/C=N/Nc2nc3ccccc3[nH]2)nc2ccccc21	-23%	-17%	34*	?	154*
SMILES	LmPK inh	Pf growth 48h	CHX counter	Pf growth 96h	Shiga inhibitor
CCOC(=O)/C(=N\Nc1ccc(OC)cc1)c1csc(Nc2ccccc2)n1	-3%	·	13	10µM*	36
COc1ccc(OC(C)C(=O)N(C)Cc2nc(-c3cccc(C)c3)no2)cc1 (stereo not given)	2%	1%	-3	6%	-3
N#Cc1ccc(S(=O)(=O)NCC(=O)OCC(=O)N2CCCC2=O)cc1	·	-1%	·	21%	·
CCSc1nnc(-c2cccnc2)n1-c1ccc(Cl)c(C)c1	-3%	·	-1	12µM*	-14
Cc1c(O)c(=O)ccn1C	10%	22%	-4	-10%	-10
CCC(=O)n1nc(-c2cccnc2)nc1NCc1ccc(OC)cc1	-13%	15%	-3	-28%	2

Source: PubChem (National Center for Advancing Translational Sciences (NCATS))
